Inconclusive results are not listed. Values without a mark were called inactive. Activity calls are given as the source filed them. Calls follow the shape of the dose curve; as a rule, active = well fitted cell-killing curve with a large enough effect; inconclusive = small, poorly fitted or top-dose-only effect, or effect the other way; inactive = no such curve, though single readings can be large or run the other way.
Potency is read from the fitted curve at half-maximal effect.

The nature of one assay: Quantitative High-Throughput drug screen in 47 multiple myeloma cell lines against the NCATS MIPE library collection: OCIMY7_PLB cell viability assay (AID 1918987). Also: nearly all actives have a fitted effect of over 65% in size. The note with it: OCI-MY7 myeloma viability, CellTiter-Glo ATP, 48 h; series mostly up to 45.8 µM; viability (% of DMSO): at the top concentration. Summed up:
(§1)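 Inhibition of viability over 48 h was scored by ATP content (CellTiter-Glo) in 500-cell wells. Zero and full viability were defined by media-only and DMSO-only wells.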
In the case of `CN1C2CCC1CC(OC(=O)C(CO)c1ccccc1)C2` (configuration not stated), the “viability (% of DMSO)” value is 181%.
As to `Clc1ccc(C(c2ccccc2Cl)C(Cl)Cl)cc1` (configuration not stated), the Potency is 18.7 µM (active).
The same measure, in the same setting: under `COc1nc(C)nc(Cl)c1NC1=NCCN1` stands 18.7 µM (active).
Consider `Clc1ccc2nsnc2c1NC1=NCCN1`, for which the “viability (% of DMSO)” value is 208%.
On to `O=c1c(O)c(-c2ccc(O)c(O)c2)oc2cc(O)cc(O)c12`, for which the Potency is 11.8 µM (active).
Same read-out and setting: under `Clc1ccccc1C(c1ccccc1)(c1ccccc1)n1ccnc1` stands 18.7 µM (active).
With `COc1ccc2[nH]cc(CCNC(C)=O)c2c1`, the “viability (% of DMSO)” value was 202%.
Still for that read-out and setting: under `Fc1ccc([C@@H]2CCNC[C@H]2COc2ccc3c(c2)OCO3)cc1` stands 135%.
In the case of `CC12CC3CC(C)(C1)CC(N)(C3)C2`, the Potency was 23.5 µM (active).
As to `CN(C)C(=N)N=C(N)N`, the “viability (% of DMSO)” value is 160%.
As for `Cn1ccc2cc3c(cc21)CCN3C(=O)Nc1cccnc1`, the Potency is 20.9 µM (active).
Still for that read-out and setting: under `Nc1ccn([C@H]2CC[C@@H](CO)O2)c(=O)n1` stands 13.2 µM (active).

The nature of the next assay: Quantitative High-Throughput drug screen in 47 multiple myeloma cell lines against the NCATS MIPE library collection: OCIMY5_PLB cell viability assay (AID 1918988). Also: nearly all actives have a fitted effect of over 65% in size.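 As to viability, % of control: 100% = DMSO-treated wells and 0% = wells with media alone.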 Particulars: OCI-MY5 myeloma viability, ATP luminescence, 48 h; series mostly up to 45.8 µM; viability, % of control: at the top concentration. Summed up: as §1
Consider `CCOC(=O)c1ncn2c1CN(C)C(=O)c1cc(F)ccc1-2`, for which the Potency was 20.9 µM (active).
Take `O=C(c1ccc(OCCN2CCCCC2)cc1)c1c(-c2ccc(O)cc2)sc2cc(O)ccc12`: the Potency is 18.7 µM (active).
Turning to `CCOC(=O)C(C)(C)Oc1ccc(Cl)cc1`, the “viability, % of control” value was 186%.
As for `O=C(CCCN1CCC(O)(c2ccc(Cl)cc2)CC1)c1ccc(F)cc1`, the Potency was 18.7 µM (active).
On the same count and under the same terms, under `OCCN(CCO)c1nc(N2CCCCC2)c2nc(N(CCO)CCO)nc(N3CCCCC3)c2n1` stands 23.5 µM (active); under `CC(C)NCC(O)c1ccc(O)c(O)c1` (configuration not stated), 5.26 µM (active).
The same measure, in the same setting: under `CNCCCC12CCC(c3ccccc31)c1ccccc12` stands 23.5 µM (active); under `CN1CCC(=C2c3ccccc3CC(=O)c3sccc32)CC1`, 23.5 µM (active).
Same read-out and setting: as for `COc1ccccc1OCCNCC(O)COc1cccc2[nH]c3ccccc3c12` (configuration not stated), the figure is 18.7 µM (active); as for `CS(=O)(=O)Nc1ccc([N+](=O)[O-])cc1Oc1ccccc1`, 11.8 µM (active).
As for `NCCc1cnc[nH]1`, the “viability, % of control” value was 197%.

The next assay is described as follows: Quantitative High-Throughput drug screen in 47 multiple myeloma cell lines against the NCATS MIPE library collection: OPM1_PLB cell viability assay (AID 1918989). Also: nearly all actives have a fitted effect of over 40% in size.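 As to viability (% of control): 100% = DMSO-only wells and 0% = media-only wells.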 Particulars: CellTiter-Glo, 48 h; series mostly up to 45.8 µM; viability (% of control): at the top concentration. Summed up:
as §1
Take `CCOC(=O)c1ncn2c1CN(C)C(=O)c1cc(F)ccc1-2`: the “viability (% of control)” value was 148%.
Still for that read-out and setting: as for `CN1C2CCC1CC(OC(=O)C(CO)c1ccccc1)C2` (configuration not stated), the figure is 126%.
`O=C(c1ccc(OCCN2CCCCC2)cc1)c1c(-c2ccc(O)cc2)sc2cc(O)ccc12`: the Potency is 5.9 µM (active).
Take `COc1cc2c(c(OC)c1OC)-c1ccc(OC)c(=O)cc1[C@@H](NC(C)=O)CC2`: the “viability (% of control)” value was 5.22%.
Still for that read-out and setting: under `CCOC(=O)C(C)(C)Oc1ccc(Cl)cc1` stands 167%.
In the case of `Clc1ccc(C(c2ccccc2Cl)C(Cl)Cl)cc1` (configuration not stated), the Potency is 20.9 µM (active).
Turning to `COc1nc(C)nc(Cl)c1NC1=NCCN1`, the “viability (% of control)” value is 122%.
Take `CC1(CN2CCC(n3c(=O)[nH]c4ccccc43)CC2)OCc2ccccc2-n2cccc21` (configuration not stated): the Potency is 8.33 µM (active).
Regarding `Clc1ccc2nsnc2c1NC1=NCCN1`, the “viability (% of control)” value was 141%.
Same read-out and setting: under `Cc1cc(C(C)(C)C)c(O)c(C)c1CC1=NCCN1` stands 130%.
On to `CC(C)NCC(O)c1ccc(O)c(O)c1` (configuration not stated), for which the Potency is 4.18 µM (active).
Same read-out and setting: under `CNCCCC12CCC(c3ccccc31)c1ccccc12` stands 23.5 µM (active); under `O=c1c(O)c(-c2ccc(O)c(O)c2)oc2cc(O)cc(O)c12`, 20.9 µM (active).
Consider `COc1ccccc1OCC(O)CN1CCN(CC(=O)Nc2c(C)cccc2C)CC1` (configuration not stated), for which the “viability (% of control)” value was 144%.
Turning to `CN1CCC(=C2c3ccccc3CC(=O)c3sccc32)CC1`, the Potency is 23.5 µM (active).
In the case of `O=c1c(-c2ccc(O)cc2)coc2cc(O)cc(O)c12`, the “viability (% of control)” value was 99.3%.
Still for that read-out and setting: under `NCCCCCC(=O)O` stands 143%; under `COc1ccc(C2CNC(=O)C2)cc1OC1CCCC1` (configuration not stated), 143%; under `CN(C)C(=N)N=C(N)N`, 150%.
Turning to `CCOC(=O)Nc1ccc(NCc2ccc(F)cc2)nc1N`, the “viability (% of control)” value was 123%.
Same read-out and setting: under `NCCc1cnc[nH]1` stands 165%.

A short description of a further assay: Quantitative High-Throughput drug screen in 47 multiple myeloma cell lines against the NCATS MIPE library collection: U266_ATCC cell viability assay (AID 1919864). Also: nearly all actives have a fitted effect of over 35% in size.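 As to viability (% of DMSO control): 0% = media-only wells without cells and 100% = DMSO-only wells.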 The note with it: U266 myeloma viability, CellTiter-Glo ATP luminescence, 48 h; series mostly up to 45.8 µM; viability (% of DMSO control): at the top concentration. Summed up: as §1
For `C[C@](N)(Cc1ccc(O)c(O)c1)C(=O)O`, the Potency was 18.7 µM (active).
On to `CCOC(=O)C(C)(C)Oc1ccc(Cl)cc1`, for which the “viability (% of DMSO control)” value was 144%.
Regarding `Clc1ccc(C(c2ccccc2Cl)C(Cl)Cl)cc1` (configuration not stated), the Potency was 20.9 µM (active).
Still for that read-out and setting: under `COc1nc(C)nc(Cl)c1NC1=NCCN1` stands 20.9 µM (active); under `CC1(CN2CCC(n3c(=O)[nH]c4ccccc43)CC2)OCc2ccccc2-n2cccc21` (configuration not stated), 5.9 µM (active).
For `Cc1cc(C(C)(C)C)c(O)c(C)c1CC1=NCCN1`, the “viability (% of DMSO control)” value is 126%.
For the compound `OCCN(CCO)c1nc(N2CCCCC2)c2nc(N(CCO)CCO)nc(N3CCCCC3)c2n1`, the Potency was 23.5 µM (active).
The same measure, in the same setting: under `CC(C)NCC(O)c1ccc(O)c(O)c1` (configuration not stated) stands 16.6 µM (active); under `CNCCCC12CCC(c3ccccc31)c1ccccc12`, 16.6 µM (active).
For the compound `COc1ccccc1OCC(O)CN1CCN(CC(=O)Nc2c(C)cccc2C)CC1` (configuration not stated), the “viability (% of DMSO control)” value was 104%.
Turning to `Clc1ccccc1C(c1ccccc1)(c1ccccc1)n1ccnc1`, the “viability (% of DMSO control)” value is 127%.
`COc1ccc2[nH]cc(CCNC(C)=O)c2c1`: the Potency was 8.33 µM (active).
Turning to `COc1ccc(C2CNC(=O)C2)cc1OC1CCCC1` (configuration not stated), the “viability (% of DMSO control)” value is 115%.
Still for that read-out and setting: under `COc1cc2nc(N(C)CCCNC(=O)C3CCCO3)nc(N)c2cc1OC` (configuration not stated) stands 115%.
Still for that read-out and setting: as for `CN(C)C(=N)N=C(N)N`, the figure is 123%; as for `CCOC(=O)Nc1ccc(NCc2ccc(F)cc2)nc1N`, 126%.
Still for that read-out and setting: as for `Nc1ccn([C@H]2CC[C@@H](CO)O2)c(=O)n1`, the figure is 142%.
On to `NCCc1cnc[nH]1`, for which the “viability (% of DMSO control)” value was 151%.
